Results published in PubChem BioAssay.

Target: Homeobox protein Hox-A13 (Mus musculus) (UniProt Q62424)
Experiment: inhibitors of HoxA13-DNA binding, primary screen, biochemical, fluorescence polarization, labeled oligonucleotide (AID 1185)
Details: 15 min, higher = more signal, called active from +8 up or from −8 down

Chain of Homeobox protein Hox-A13 (Mus musculus) (Q62424 whole entry, looked up): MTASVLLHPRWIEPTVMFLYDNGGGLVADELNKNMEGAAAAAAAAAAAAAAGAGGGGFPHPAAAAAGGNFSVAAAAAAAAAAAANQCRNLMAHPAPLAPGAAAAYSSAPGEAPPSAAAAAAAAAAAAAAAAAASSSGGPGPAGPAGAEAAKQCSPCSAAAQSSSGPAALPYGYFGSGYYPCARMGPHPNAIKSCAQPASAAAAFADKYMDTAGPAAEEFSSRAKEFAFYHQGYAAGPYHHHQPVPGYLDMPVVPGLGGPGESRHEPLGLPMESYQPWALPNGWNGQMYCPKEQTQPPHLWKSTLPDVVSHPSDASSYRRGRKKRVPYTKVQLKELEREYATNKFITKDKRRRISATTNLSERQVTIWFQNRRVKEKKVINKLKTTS

z-score, inactive:
CC(C)=CCCC(C)=CCON=C1C[C@@H](O)[C@@H](O)[C@@H]2[C@@H]3C(=O)N(C[C@@H]4CCCO4)C(=O)[C@@H]3CC[C@H]12 -3.8
CCCNC(=O)OC[C@H]1O[C@H](CCON=C(C)CCC(=O)OC[C@H]2O[C@H](c3ccccc3)C=C[C@@H]2Oc2ccc(OC)cc2)C=C[C@@H]1Oc1ccc(OC)cc1 -2.1
O=C1[C@H]2[C@H]3[C@H](O)[C@H](O)CC(=NOC[C@@H](O)COCc4ccco4)[C@H]3CC[C@H]2C(=O)N1Cc1ccccc1 -2.38
O=c1n(-c2ccccc2)c(=O)n2n1CC[C@@H]1C(=NOCc3ccccc3)[C@H]3O[C@H]3[C@@H](O)[C@@H]12 -4.06
CO[C@H]1COC(=O)[C@@H]2CCCN2C(=O)CC=C[C@@H](C)[C@H](OC)COC(=O)[C@@H](OCc2ccccc2)C=C[C@@H]1C -1.53
CC(=O)Nc1ccc([C@@H]2N[C@H](C(=O)O)CC[C@H]2C)cc1 -0.107
COC(=O)CC=C[C@@H](C)[C@H](OCc1cccc(-c2ccccc2)c1)C1CCCCC1 -1.35
COC(=O)CC=C[C@@H](C)[C@@H](C=NOC[C@H]1O[C@H](c2ccccc2)C=C[C@@H]1Oc1ccc(OC)cc1)OC -2.94
CCOC(=O)CCN1C(=O)[C@H]2[C@H]3[C@H](O)[C@H](O)CC(=NNC(=O)OCc4ccccc4)[C@@H]3CC[C@H]2C1=O 0.897
COc1ccc(COC(=O)NN=C2C[C@@H](O)[C@@H](O)[C@@H]3[C@@H]4C(=O)N(c5cccc(Oc6ccccc6)c5)C(=O)[C@@H]4CC[C@@H]23)cc1 -4.69
